Measured values: publication PMC4336329 (PLoS ONE, 2015)
Among all 310,000 compounds or so, about 14,000 (4.5%) showed an effect of 50% or more. The effect is printed as a negative number. The sample as a whole holds a higher share of strong results than the screen did.

These compounds were tested against human ether-à-go-go-related gene (hERG) potassium channel (human, UniProt Q12809) (assay: primary screen, population patch clamp on CHO cells stably expressing hERG; higher = less effect of the substance).
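Further: peak tail current of the secondary pulse compared with the same well before compound.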

Chain of human ether-à-go-go-related gene (hERG) potassium channel (Q12809 whole entry, looked up): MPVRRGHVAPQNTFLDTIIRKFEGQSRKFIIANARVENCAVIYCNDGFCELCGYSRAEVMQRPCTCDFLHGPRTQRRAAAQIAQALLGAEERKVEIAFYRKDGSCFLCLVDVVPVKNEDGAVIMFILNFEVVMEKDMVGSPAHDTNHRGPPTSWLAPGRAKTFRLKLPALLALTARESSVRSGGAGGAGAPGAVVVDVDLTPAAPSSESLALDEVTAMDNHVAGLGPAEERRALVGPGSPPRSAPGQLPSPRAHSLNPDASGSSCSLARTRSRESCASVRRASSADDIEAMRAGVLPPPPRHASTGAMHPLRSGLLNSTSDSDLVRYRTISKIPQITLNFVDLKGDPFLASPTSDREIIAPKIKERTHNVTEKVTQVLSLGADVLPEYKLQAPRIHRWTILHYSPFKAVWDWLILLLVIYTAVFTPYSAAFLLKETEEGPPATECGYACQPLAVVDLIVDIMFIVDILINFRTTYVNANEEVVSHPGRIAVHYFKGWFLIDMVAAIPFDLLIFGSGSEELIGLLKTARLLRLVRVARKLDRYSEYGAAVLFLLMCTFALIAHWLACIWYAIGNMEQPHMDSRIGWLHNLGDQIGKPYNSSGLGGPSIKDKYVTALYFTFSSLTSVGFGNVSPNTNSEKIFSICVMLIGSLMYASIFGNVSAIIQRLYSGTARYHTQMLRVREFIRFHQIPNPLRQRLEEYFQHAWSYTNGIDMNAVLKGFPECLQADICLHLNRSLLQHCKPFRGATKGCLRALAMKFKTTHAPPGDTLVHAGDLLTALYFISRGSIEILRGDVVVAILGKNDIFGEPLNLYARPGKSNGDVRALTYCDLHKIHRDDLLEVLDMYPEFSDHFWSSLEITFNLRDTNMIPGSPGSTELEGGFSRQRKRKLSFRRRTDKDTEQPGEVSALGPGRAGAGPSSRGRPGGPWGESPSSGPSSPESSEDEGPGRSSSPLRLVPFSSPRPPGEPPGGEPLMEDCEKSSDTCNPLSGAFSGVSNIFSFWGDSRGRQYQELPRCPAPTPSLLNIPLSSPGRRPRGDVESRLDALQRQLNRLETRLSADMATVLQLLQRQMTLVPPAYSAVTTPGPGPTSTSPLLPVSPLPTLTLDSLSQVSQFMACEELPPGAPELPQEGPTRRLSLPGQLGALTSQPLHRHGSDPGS

In order of rising “hERG current change (%, negative = inhibition) at 10uM” value:
1. CC(C)CNS(=O)(=O)c1ccc(CCC(=O)N2CCN(c3ccccc3)CC2)cc1  -91.3%
2. COc1ccc(Cn2cc3c(-c4ccc(F)cc4)nnc-3c3cc(OC)c(OC)cc32)cc1  -88.2%
3. COc1cc2c3nnc(-c4ccccc4)c-3cn(Cc3ccc(F)cc3)c2cc1OC  -76.8%
4. COc1ccc(-c2[nH]ncc2CN2CCC(c3ccncc3)CC2)cc1F  -62.7%
5. COc1ccc(N2CCN(C(=O)CCc3ccc(S(=O)(=O)NCC(C)C)cc3)CC2)cc1  -57.1%
6. CC(C)CNS(=O)(=O)c1ccc(CCC(=O)N2CCN(Cc3ccc4c(c3)OCO4)CC2)cc1  -54.4%
7. COc1ccc(N2CCN(C(=O)CCNS(=O)(=O)c3ccc(Br)s3)CC2)cc1  -50.6%
8. CC(C)CNS(=O)(=O)c1ccc(CCC(=O)N2CCN(c3ccc(F)cc3)CC2)cc1  -50.3%
9. O=C(CCc1ccc(S(=O)(=O)NCCc2ccccc2)cc1)N1CCN(Cc2ccc3c(c2)OCO3)CC1  -48.5%
10. CCCNS(=O)(=O)c1ccc(CCC(=O)N2CCN(c3ccc(F)cc3)CC2)cc1  -43.7%
11. O=C(CCc1ccc(S(=O)(=O)NCc2ccccc2)cc1)N1CCN(Cc2ccc3c(c2)OCO3)CC1  -41.2%
12. COc1cc2c3nnc(-c4ccc(F)cc4)c-3cn(Cc3ccccc3)c2cc1OC  -37.1%
13. Cn1cc(S(=O)(=O)N2CCCC2)cc1C(=O)N1CCN(c2ccccc2)CC1  -35.8%
14. CC(C)CNS(=O)(=O)c1ccc(CCC(=O)N2CCN(Cc3ccccc3)CC2)cc1  -35.2%
15. COc1cc2c3nnc(-c4ccc(F)cc4)c-3cn(Cc3ccc(F)cc3)c2cc1OC  -28.5%
16. COc1ccc(N2CCN(C(=O)CNS(=O)(=O)c3ccc(Br)s3)CC2)cc1  -27.6%
17. CS(=O)(=O)Nc1ccc2c(c1)ncn2CCc1ccccc1  -26.4%
18. COc1ccc(N2CCN(C(=O)CCNS(=O)(=O)c3cccs3)CC2)cc1  -26%
19. COc1ccc(-c2[nH]ncc2CN2CCC(N3CCSCC3)CC2)cc1F  -22.5%
20. O=C1c2ccccc2C(=O)N1CCc1csc(-c2cccc(F)c2)n1  -22.5%
21. CCNS(=O)(=O)c1ccc(CCC(=O)N2CCN(c3ccccc3)CC2)cc1  -16.8%
22. Cc1cccc(OC(C)C(=O)N(Cc2cccs2)C2CCS(=O)(=O)C2)c1C (stereo not drawn)  -14.8%
23. Cc1cc(NC(=O)CN2CCN(S(=O)(=O)c3ccc4ccccc4c3)CC2)no1  -14.7%
24. O=C(c1ccco1)N1CCN(Cc2cn[nH]c2-c2ccc(F)cc2F)CC1  -12.8%
25. O=C(NCCS(=O)c1ccc(Cl)cc1)c1cccc(Cl)c1 (stereo not drawn)  -12.2%
26. CCc1ccc(NC2=NCCCS2)cc1  -9.94%
27. CCNS(=O)(=O)c1ccc(CCC(=O)N2CCN(c3ccc(OC)cc3)CC2)cc1  -8.99%
28. COc1ccc(N2CCN(C(=O)CCc3ccc(S(=O)(=O)NC(C)C)cc3)CC2)cc1  -7.82%
29. COc1ccc(-c2[nH]ncc2CN2CCN(C(=O)c3ccco3)CC2)cc1F  -6.81%
30. CCCCN(C(=O)c1ccc2c(c1)OCO2)c1c(N)n(CC(C)C)c(=O)[nH]c1=O  -6.58%
31. c1ccc2c3c([nH]c2c1)C1(CCNCC1)NCC3  -6.06%
32. COc1cc2c3nnc(-c4ccc(F)cc4)c-3cn(Cc3ccc(C)cc3)c2cc1OC  2.79%
33. Cc1ccc(S(=O)(=O)N(C(=N)N)c2nc(N(C)C)nc(N(C)C)n2)cc1  4.96%
34. Cc1ccccc1CN1CCN(C(=O)c2ccco2)CC1.O=C(O)C(=O)O  7.41%
35. Cc1ccc(C(C)C)c(OC(=O)/C=C/c2ccccc2)c1  9.52%
36. COc1ccc(-c2csc(NC(=O)CN3C(=O)CCC3=O)n2)cc1OC  11.4%
37. CC(=O)Nc1ccc(Nc2ncnc3c2cnn3-c2ccccc2)cc1  12.9%
38. Clc1ccc(-n2ncc3c(NCc4cccnc4)ncnc32)cc1Cl  14.6%
39. Cc1cc(C)nc(Nc2nc(-c3ccccc3)cs2)n1  16.4%
40. CC(C)CNS(=O)(=O)c1ccc(CCC(=O)N2CCCC2)cc1  24.4%
41. COc1cc2c3nnc(-c4ccc(F)cc4)c-3cn(Cc3cccc(F)c3)c2cc1OC  29.7%
42. CN(C)P(=O)(NC(=O)c1cccn1C)N(C)C  47.3%
